# The supplement of paper PMC6953052
# “And” between values parts separate entries of the source, which are not always exact repeats. Identical values can stand only once. In all, about 1,700 compounds were measured (“fraction of GFP-LC3-positive cells (≥5 vesicles/cell)”: median about 0.43, highest 2% from about 0.81 on). The list comes from a sample in which the highest values are over-represented; it also holds similar structures and randomly drawn compounds.
# Test system: CbCln3 Δex7/8/Δex7/8 GFP-LC3 cerebellar neuronal cells
# Assay: fraction of GFP-LC3-positive cells (≥5 vesicles/cell); higher = more autophagosome accumulation
# Summary of the method: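 Compound (~50 nL in DMSO) was pin-transferred in duplicate onto wild-type or mutant CbCln3 cerebellar cells stably expressing GFP-LC3, seeded at 2 × 10^3/well in 384-well plates, for 24 h at 33 °C. After fixation in 3.2% PFA, three fields per well were imaged at 10×. The value reported is the duplicate average of the fraction of cells meeting a vesicle-count threshold, with CellProfiler counting GFP-LC3 vesicles per cell and out-of-focus images excluded. Cells met the threshold at 5 or more vesicles.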
row,SMILES,fraction of GFP-LC3-positive cells
1,C[C@]1(Cn2ccnn2)[C@H](C(=O)O)N2C(=O)C[C@H]2S1(=O)=O [Tazobactam],0.531
2,CCCCCCCCCCCCCCC[C@@H](O)[C@@H](N)CO,0.515
3,CCCCCCCCCCCCCCC[C@@H](O)[C@@H](N)CO [Dihydrosphingosine],0.348
4,C[C@]12C=CC(=O)C=C1CC[C@@H]1[C@@H]2C(=O)C[C@@]2(C)[C@H]1CC[C@]2(O)C(=O)CO [Prednisone],0.49
5,CCCC[C@@H](C)/C=C(C)/C=C(\C)C(=O)NC1=C[C@@](O)(/C=C/C=C/C=C/C(=O)NC2=C(O)CCC2=O)[C@@H]2O[C@@H]2C1=O [manumycin A],0.917
6,CC(C)NC[C@H](O)COc1cccc2ccccc12.Cl [(S)-propranolol hydrochloride],0.275
7,COC(=O)[C@H]1[C@H]2C[C@@H]3c4[nH]c5cc(OC)ccc5c4CCN3C[C@H]2C[C@@H](OC(=O)/C=C/c2cc(OC)c(OC)c(OC)c2)[C@@H]1OC [Rescinnamin],0.292
8,COc1cc(/C=C/C(=O)N2CCC=CC2=O)cc(OC)c1OC [Piperlongumine],0.901
9,COc1cc(C(=O)OCCCN2CCCN(CCCOC(=O)c3cc(OC)c(OC)c(OC)c3)CC2)cc(OC)c1OC.Cl.Cl [Dilazep dihydrochloride],0.699
10,CN(C)CCC(c1ccccc1)c1ccccn1.O=C(O)/C=C\C(=O)O (centres undefined) [Pheniramine maleate],0.47
11,COc1cc(-c2ccc(=O)[nH]n2)ccc1OC(F)F [zardaverine],0.33
12,CCCCCCCC/C=C/CCCCCCCCCC(=O)O [11(E)-Eicosenoic acid],0.25
13,CCCCCCCC/C=C/CCCCCCCCCC(=O)O [5561-99-9 11(Z)-Eicosenoic acid],0.401
14,Cl.Cl.OCCN1CCN(CC/C=C2/c3ccccc3Sc3ccc(C(F)(F)F)cc32)CC1 [Flupentixol dihydrochloride cis-(Z)],0.291
15,CCCCC/C=C\C[C@@H](O)/C=C/C=C\CCC(=O)O [Tetranor-12(R)-HETE],0.513
16,CC(C)NCC(O)COc1cccc2ccccc12.Cl (stereo in doubt) [(R)-Propranolol hydrochloride],0.486
17,C[C@@H]1C/C=C/C=C/C=C/C=C/[C@H](O[C@@H]2O[C@H](C)[C@@H](O)[C@H](N)[C@@H]2O)C[C@@H]2O[C@](O)(C[C@@H](O)C[C@H]3OC3/C=C/C(=O)O1)C[C@H](O)[C@H]2C(=O)O (some centres undefined) [Natamycin],0.298

row,SMILES,fraction of GFP-LC3-positive cells
1,NS(=O)(=O)c1cc(C(=O)O)c(NCc2ccco2)cc1Cl [Furosemide],0.511
2,CCC(C)[C@H](NS(=O)(=O)c1cccc2ccccc12)C(=O)N[C@H](C=O)Cc1c[nH]c2ccccc12 (some centres undefined),0.69 and 0.692
3,CCN[C@H]1C[C@H](C)S(=O)(=O)c2sc(S(N)(=O)=O)cc21.Cl [Dorzolamide hydrochloride],0.432
4,C=C1c2c(Cl)ccc(O)c2C(=O)C2=C(O)[C@]3(O)C(=O)C(C(N)=O)=C(O)[C@@H](N(C)C)[C@@H]3[C@@H](O)C12.O=C(O)c1cc(S(=O)(=O)O)ccc1O (some centres undefined) [Meclocycline sulfosalicylate],0.345
5,CCc1cc(C(N)=S)ccn1 [Ethionamide],0.393
6,O=C(CCNNC(=O)c1ccncc1)NCc1ccccc1 [Nialamide],0.406
7,Clc1cccc(Nc2nnc(-c3ccccc3)c3ccccc23)c1,0.522
8,CC[C@H](C)C(=O)O[C@H]1C[C@@H](C)C=C2C=C[C@H](C)[C@H](CC[C@@H]3C[C@@H](O)CC(=O)O3)[C@H]21 [Lovastatin],0.0901
9,C=CC(N)CCC(=O)O (centres undefined) [Vigabatrin],0.474
10,O=C(O)CCCC[C@@H]1SC[C@@H]2NC(=O)N[C@@H]21 [Biotin],0.393
11,CCN(CC)CCOCCOC(=O)C1(c2ccccc2)CCCC1.O=C(O)CC(O)(CC(=O)O)C(=O)O [Carbetapentane citrate],0.469
12,NS(=O)(=O)c1cc(C(=O)O)cc(N2CCCC2)c1Oc1ccccc1 [Piretanide],0.344
13,CC(C(=O)O)c1ccc(C(=O)c2ccccc2)s1 (centres undefined) [Tiaprofenic acid],0.467
14,CN(C(Cc1ccc(OS(=O)(=O)c2cccc3cnccc23)cc1)C(=O)N1CCN(c2ccccc2)CC1)S(=O)(=O)c1cccc2cnccc12 (centres undefined),0.324 and 0.255
15,CCCCCCCCCCCCCCCCCCOC[C@@H](O)COP(=O)([O-])OCC[N+](C)(C)C,0.362
16,Cc1cc2cc3c(C)cc(=O)oc3c(C)c2o1 [Trioxsalen],0.357
17,COc1cc(C)nc(-n2nc(C)cc2OC)n1 [Epirizole],0.324
